Screens as filed in PubChem BioAssay.
Compounds with a hit are over-represented: about 2.9% of the library has one in this group of screens.
PAFAH1B3 inh = PAFAH1B3 enzyme inhibitors, primary screen, biochemical, fluorescence polarization, human; Platelet-activating factor acetylhydrolase IB subunit alpha1 (Homo sapiens), Q15102; recombinant PAFAH1B3, FP-rhodamine probe; inhibition, % at 3.39 µM; 340,000 compounds, 0.28% hits; AID 492972, 2010;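 active means inhibition above the screen-wide average of all tested compounds plus 3 SD, cut at about 25% in these data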;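 further: 0% = enzyme with DMSO only and 100% = wells lacking PAFAH1B3 protein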
Target sequence (Q15102 whole entry, looked up): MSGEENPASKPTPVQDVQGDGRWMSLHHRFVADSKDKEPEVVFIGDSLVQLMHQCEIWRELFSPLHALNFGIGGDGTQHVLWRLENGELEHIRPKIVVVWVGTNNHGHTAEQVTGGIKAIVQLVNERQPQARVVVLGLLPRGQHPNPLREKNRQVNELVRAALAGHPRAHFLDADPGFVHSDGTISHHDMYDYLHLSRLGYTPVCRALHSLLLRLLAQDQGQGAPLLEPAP
Fam108B inh = mouse Fam108B serine hydrolase inhibitors, primary screen, counter-screen for RBBP9 inhibitor project, biochemical, fluorescence polarization. inhibition, % at 9.51 µM. 300,000 compounds, 0.33% hits. recombinant Fam108B, FP-Rh probe fluorescence polarization;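 active means inhibition above the screen mean inhibition plus 3 SD, computed separately per campaign, cut at about 18% in these data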;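 further: inhibitors lower polarization as less probe binds the enzyme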
PAFAH2 inh = PAFAH2 enzyme inhibitors, primary screen, biochemical, fluorescence polarization, human. inhibition, % at 3.39 µM. recombinant PAFAH2, FP-rhodamine activity probe. 340,000 compounds, 0.99% hits. Platelet-activating factor acetylhydrolase 2, cytoplasmic (Homo sapiens), Q99487;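 active means inhibition above the mean over all tested compounds plus 3 SD, cut at about 30% in these data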;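 further: inhibitors block probe labeling of enzyme so polarization drops; 0% = enzyme with DMSO and 100% = wells lacking PAFAH2 protein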
PAFAH1B2 FP inh = PAFAH1B2 enzyme inhibitors, primary screen, biochemical, fluorescence polarization, human. inhibition, % at 3.39 µM. 340,000 compounds, 1.2% hits. recombinant PAFAH1B2, FP-rhodamine activity probe. Platelet-activating factor acetylhydrolase IB subunit alpha2 (Homo sapiens), P68402;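 active means inhibition above the mean of all tested compounds plus 3 SD, cut at about 24% in these data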;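 further: 0% = enzyme with DMSO and 100% = wells lacking PAFAH1B2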
Target sequence (P68402 whole entry, looked up): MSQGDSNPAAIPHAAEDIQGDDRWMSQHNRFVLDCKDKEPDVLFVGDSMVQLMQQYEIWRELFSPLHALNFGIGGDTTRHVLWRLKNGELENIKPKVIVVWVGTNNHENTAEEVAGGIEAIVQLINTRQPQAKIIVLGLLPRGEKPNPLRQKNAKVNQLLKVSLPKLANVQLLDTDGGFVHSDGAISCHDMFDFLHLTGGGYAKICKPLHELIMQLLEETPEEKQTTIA
PME-1 inh = PME-1 inhibitors via competitive probe labeling, primary screen, biochemical, fluorescence polarization, FP-Rh probe, HTS; Protein phosphatase methylesterase 1 (Homo sapiens), Q9Y570; recombinant PME-1; inhibition, % at 5.9 µM; 320,000 compounds, 0.53% hits; AID 2130, 2009;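 active means inhibition above the campaign mean of all compounds plus 3 SD, cut at about 26% in these data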;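 further: competitive labeling of PME-1 active site by serine hydrolase directed probe; 0% = PME-1 with DMSO and 100% = wells lacking PME-1 enzyme; inhibitors block probe labeling so polarization falls and inhibition rises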
pPAFAH FP inh = pPAFAH enzyme inhibitors, primary screen, biochemical, fluorescence polarization, human | Platelet-activating factor acetylhydrolase (Homo sapiens), Q13093 | recombinant pPAFAH, FP-rhodamine probe fluorescence polarization | inhibition, % at 3.39 µM | 330,000 compounds, 1.5% hits | AID 463082, 2010;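 active means inhibition above the mean inhibition across the screen plus 3 SD, cut at about 25% in these data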;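 further: inhibitors block binding of the rhodamine activity-based probe so polarization drops; 0% = enzyme with DMSO and 100% = wells lacking pPAFAH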
PAFAH2 FP conf = PAFAH2 enzyme inhibitors, confirmation, biochemical, fluorescence polarization, human; shares compounds with PAFAH2 inh; inhibition, % at 3.39 µM; 2,300 compounds, 65% hits; recombinant PAFAH2, FP-rhodamine activity probe;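 active means mean inhibition over three repeats above a set limit taken from the earlier primary screen, cut at about 30% in these data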;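 further: inhibitor blocks binding of rhodamine activity probe so polarization falls; 0% = enzyme with DMSO and 100% = wells lacking PAFAH2 protein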
* hit, by the source's call; x = no result given.

SMILES	PAFAH1B3 inh	Fam108B inh	PAFAH2 inh	PAFAH1B2 FP inh	PME-1 inh	pPAFAH FP inh	PAFAH2 FP conf
O=C(OCC(=O)N1CCc2ccccc21)c1ccccc1[N+](=O)[O-]	-3	x	26	-2	4	1	x
Cc1cc(C)cc(NC(=O)N2CCCN(c3c(Cl)cncc3Cl)CC2)c1	4	-4	-12	3	-10	-11	x
COc1ccc(NC(=O)Cc2ccsc2)c(OC)c1	8	-1	-2	6	6	7	x
CC(=O)Oc1ccccc1/C=C/c1nc2ccccc2c(=O)o1	5	-3	86*	4	-3	2	70*
Cn1cc(C=C2C(=O)OC3(CCCCC3)OC2=O)c2ccccc21	7	3	46*	16	1	6	46*
O=C1N[C@H](Cc2ccccc2)COC(=O)[C@H](Cc2ccc(F)cc2)CC/C=C/C[C@@H]1CC(=O)N(CCO)Cc1ccccc1	5	x	5	10	x	6	x
Nc1nc[nH]c(=O)c1N=Cc1ccccc1	-1	5	3	3	-4	-2	x
CC(C)=CCc1c(O)ccc2c1OC(c1ccc(O)c(O)c1)CC2=O (stereo not given)	15	-5	7	6	-18	20	x
COc1ccccc1/C=C/C(=O)OCC(=O)Nc1ccc2c(c1)OCO2	7	x	79*	0	x	16	85*
CC(OC(=O)CCC1CCCCC1)C(=O)Nc1ccc(S(N)(=O)=O)cc1 (stereo not given)	-2	-1	-6	3	4	0	x
CC(C)C(=O)N(c1ccc2oc(=O)sc2c1)S(=O)(=O)c1cccs1	9	4	44*	1	2	8	42*
C=CC(=O)N1C/C=C\C(c2ccc(OC)cc2)N(Cc2ccc(F)cc2)C(=O)C1 (stereo not given)	5	x	0	6	x	x	x
Cc1cc2[nH]c(=O)c(=O)[nH]c2cc1S(=O)(=O)N1CCN(c2ccccc2)CC1	2	3	0	12	2	3	x
COc1ccc(/C=C/C(=O)OCC(=O)NC(=O)NC(C)(C)C)cc1	2	-1	38*	8	-1	1	20
Cc1ccc(C(=O)CSc2cnc3ccccc3n2)cc1C	4	0	0	0	-7	-6	x
CC(=O)CSc1ncnc2sc3c(c12)CCC3	1	-3	1	-4	11	5	x
CC1CCCCN1C(=O)COC(=O)c1ccc(N2CCCC2=O)cc1 (stereo not given)	1	x	10	5	x	2	x
CS(=O)(=O)N1CCCC(C(=O)Nc2ccccc2Cl)C1 (stereo not given)	2	2	0	1	-7	3	x
COc1ccc(NC(=O)COC(=O)c2ccc(C)c(S(=O)(=O)N3CCCCC3)c2)cc1	12	x	20	4	7	10	x
CCOC(=O)C1(NC(=O)C2(NC(=O)CN3C(=O)c4ccccc4C3=O)CCCC2)CCCC1	4	x	4	4	x	x	x
O=C(Nc1ccccc1)Nc1ccc2snnc2c1	0	-2	-7	-2	-22	-2	x
CCS(=O)(=O)c1ccc(O)c(NC(=O)CC2(CC(=O)O)CCCC2)c1	2	3	37*	-1	3	3	27
O=C(NC(=S)NCc1ccco1)c1ccccc1[N+](=O)[O-]	0	6	-1	-3	11	9	x
O=c1oc(-c2ccccc2)nc2sc3c(c12)CCC3	8	5	72*	-3	4	10	74*
N#Cc1cccc(NC(=O)COC(=O)c2ccccc2Sc2ccccc2C#N)c1	-2	-24	45*	-6	-29	-8	39*
SMILES	PAFAH1B3 inh	Fam108B inh	PAFAH2 inh	PAFAH1B2 FP inh	PME-1 inh	pPAFAH FP inh	PAFAH2 FP conf
Cc1noc(C)c1COc1ccc(C(=O)OCC(=O)NC23CC4CC(CC(C4)C2)C3)cc1	7	-5	81*	2	-3	11	80*
CCOC(=O)c1[nH]c2ccc(Cl)cc2c1-c1ccccc1	0	4	-5	2	-3	1	x
O=C(COC(=O)c1ccc(-n2cnnn2)cc1)Nc1cc(Cl)ccc1F	-4	x	34*	-1	-18	-5	28
Cc1ccc(/C=C2\SC(=S)N(NS(=O)(=O)c3ccc(C)cc3)C2=O)cc1	9	-1	9	5	-2	1	x
Nc1ccc(C(=O)OCC(=O)Nc2cc([N+](=O)[O-])ccc2F)cc1	-6	2	83*	0	5	12	82*
Cc1ccc(C(=O)OCC(=O)Nc2cccc(S(=O)(=O)N3CCCCC3)c2)o1	1	x	42*	3	8	6	26
Cc1noc(NC(=O)c2ccccc2C(F)(F)F)c1C#N	8	0	38*	1	3	3	1
O=C(O/N=C1/CCCc2occc21)c1ccccc1	5	6	18	-1	-2	6	x
C=CCNC(=O)c1onc(CSc2cc(C)cc(C)c2)c1C(=O)O	5	-5	38*	6	1	0	23
NC(=O)Nc1ccc(C(=O)OCC(=O)Nc2cccc(S(=O)(=O)NC3=NCCCCC3)c2)cc1	8	-5	61*	3	-5	3	65*
O=C(COC(=O)/C=C/c1ccccc1)NCc1ccccc1Cl	14	-6	71*	1	0	0	70*
Cc1cc(C)c(S(=O)(=O)N2CCN(C(=O)N3CCOCC3)CC2)c(C)c1	6	3	28	7	2	-1	x
COc1ccc(-c2nc3ccccc3s2)cc1NC(C)=O	19	-4	41*	1	1	1	3
COc1ccc(S(=O)(=O)N(C)C[C@H]2Oc3ccc(NS(=O)(=O)c4ccccc4)cc3C(=O)N([C@H](C)CO)C[C@@H]2C)cc1	5	x	5	9	x	10	x
Cc1ccc(C(=O)O/N=C(\N)Cc2ccc([N+](=O)[O-])cc2)c(Cl)c1	8	0	26	4	10	5	x
CCC(CO)Oc1cc(NC(=O)Cc2ccccc2F)c2ncn(C(C)C)c2c1 (stereo not given)	9	x	40*	6	x	19	20
O=C(CCN1C(=O)/C(=C\c2ccccc2F)SC1=S)Nc1ccc(C(=O)O)c(O)c1	5	1	11	6	3	20	x
